ETS1 binding intensity and RUNX1 binding intensity data for 42 sequences are collected here from the supplement of paper PMC10681739.

In test [1] the target is T1, ETS1 (UniProt P14921).
T1 sequence: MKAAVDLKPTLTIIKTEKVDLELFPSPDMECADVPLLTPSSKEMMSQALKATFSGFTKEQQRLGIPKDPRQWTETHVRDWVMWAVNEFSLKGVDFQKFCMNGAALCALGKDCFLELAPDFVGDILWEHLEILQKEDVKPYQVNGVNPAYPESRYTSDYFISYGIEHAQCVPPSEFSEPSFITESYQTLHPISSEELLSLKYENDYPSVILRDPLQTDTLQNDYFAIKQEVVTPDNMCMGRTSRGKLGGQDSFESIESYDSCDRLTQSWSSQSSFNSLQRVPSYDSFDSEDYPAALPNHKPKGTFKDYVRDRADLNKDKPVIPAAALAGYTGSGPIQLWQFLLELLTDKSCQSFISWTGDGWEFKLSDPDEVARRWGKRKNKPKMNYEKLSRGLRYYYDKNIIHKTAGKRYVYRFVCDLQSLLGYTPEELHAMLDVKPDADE
The experiment in a line: ETS1 binding intensity (PBM fluorescence), ETS1 alone (arbitrary fluorescence units); higher = stronger binding. As to conditions: ETS1 concentration 1 nM; RUNX1 concentration 0 nM.

Another test addresses RUNX1 (UniProt Q01196). The test is described as follows: RUNX1 binding intensity (PBM fluorescence), RUNX1 alone (arbitrary fluorescence units); higher = stronger binding. As to conditions: RUNX1 concentration 2 nM; ETS1 concentration 0 nM. How it is done:
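Cooperative gcPBM on 36-bp genomic probes with neighbouring ETS1 and RUNX1 sites. Recombinant human RUNX1 (2 nM) was incubated alone or with ETS1 (25 nM) and detected with anti-RUNX1 antibody plus Alexa488 secondary. Values are medians over 4 replicate spots; the RUNX1+ETS1 data were normalised to the RUNX1-only data. The probes sit in constant array flanks that are not printed.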

In test [2] the target is T1, ETS1. The test is described as follows: ETS1 binding intensity (PBM fluorescence) in presence of RUNX1, normalised to ETS1-only experiment (arbitrary fluorescence units); higher = stronger binding. As to conditions: ETS1 concentration 1 nM; RUNX1 concentration 25 nM.
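Wherever RUNX1 binding intensity (PBM fluorescence), RUNX1 alone is given: Full-length recombinant human RUNX1 bound to double-stranded 36-bp genomic probes on a high-density microarray, scored as Alexa488 fluorescence per spot via anti-RUNX1 antibody, median of four replicate spots.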

Sequence of RUNX1 (Q01196 whole entry): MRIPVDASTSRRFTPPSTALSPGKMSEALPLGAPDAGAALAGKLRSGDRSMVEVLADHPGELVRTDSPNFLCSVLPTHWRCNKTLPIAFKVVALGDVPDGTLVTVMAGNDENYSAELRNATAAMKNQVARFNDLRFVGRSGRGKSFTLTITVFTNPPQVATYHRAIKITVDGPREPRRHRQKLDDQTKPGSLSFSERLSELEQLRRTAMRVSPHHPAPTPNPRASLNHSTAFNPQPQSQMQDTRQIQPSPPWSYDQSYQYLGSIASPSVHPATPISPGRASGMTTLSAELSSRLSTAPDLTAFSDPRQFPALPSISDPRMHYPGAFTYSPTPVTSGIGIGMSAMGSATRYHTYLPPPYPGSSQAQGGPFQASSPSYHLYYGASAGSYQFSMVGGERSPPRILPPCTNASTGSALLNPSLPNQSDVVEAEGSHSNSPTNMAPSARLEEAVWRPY

For AAAAAGCCGGATGTGAAGGCTGTGGTTCTCAACCCG, the ETS1 binding intensity in the test with ETS1 [1] worked out at 2880; with ETS1 [2] it was 6480. The sequence also displayed an RUNX1 binding intensity with RUNX1 of 745.

For AAATACCAGCCCACTTCCTGTGGCTTTGATCTGCAG, the values for the ETS1 binding intensity in the test with ETS1 [1] and with ETS1 [2] were 2090 and 3340, respectively. In the test with RUNX1, this sequence returned an RUNX1 binding intensity of 855.

For the sequence TACATCTTCAGAGGAAGTGGGTTTGTGTATCTTTGA, the ETS1 binding intensity is 2460 in the test with ETS1 [1] and 3750 with ETS1 [2]. The sequence further gave an RUNX1 binding intensity in the test with RUNX1 of 786.

GGCGGAAGCTGCCGCTGCCTTGCGCCCCCACACACG: the ETS1 binding intensity with ETS1 [1] amounted to 640; in the test with ETS1 [2], 685. For the same sequence, the RUNX1 binding intensity with RUNX1 stood at 818.

The sequence AACAGTTGCATAGGAAGTGGTCAGCTCTCCTCCACC returned an ETS1 binding intensity with ETS1 [1] of 1260. Further, the RUNX1 binding intensity with RUNX1 turned out to be 828.

For the sequence TTCTATCCTGCCTTGCATGTCTTTAACCACACTGAG, the ETS1 binding intensity with ETS1 [1] worked out at 396; with ETS1 [2], 489. The RUNX1 binding intensity in the test with RUNX1 amounted to 1800.

On to GTCTGCTTAAAAACAGGAAACCACATATCTCCACCC, for which the results for the ETS1 binding intensity with ETS1 [1] and with ETS1 [2] were 3670 and 10700, respectively. The sequence further displayed an RUNX1 binding intensity in the test with RUNX1 of 1600.

In the case of CATACAGGATGCTGGGGTATGTAAAACAAACCACGG, the ETS1 binding intensity with ETS1 [1] is 708; with ETS1 [2] it was 678. For the same sequence, the RUNX1 binding intensity in the test with RUNX1 amounted to 775.

For the sequence TCCAGCGGAAGGGGGCATCTTTGCGGCAGAGGCAGC, the ETS1 binding intensity in the test with ETS1 [1] came to 470; in the test with ETS1 [2], 431. The RUNX1 binding intensity in the test with RUNX1 was found to be 764.

Regarding TATTCTTCCTGTACTTAAGCTTGCTGGTGTGGTTTC, the ETS1 binding intensity in the test with ETS1 [1] came to 397; with ETS1 [2] it was 492. In the test with RUNX1, this sequence returned an RUNX1 binding intensity of 868.

As for GCACCGTCTACCCGGAAGTTGTGGGCTGGGAGGGAT, the figures for the ETS1 binding intensity with ETS1 [1] and in the test with ETS1 [2] were 5610 and 9990, respectively. The same sequence displayed an RUNX1 binding intensity with RUNX1 of 813.

TACACTCCCACATCCGCTGCGGCGCAACTCACAACA: the values for the ETS1 binding intensity with ETS1 [1] and with ETS1 [2] were 969 and 1260, respectively. Moreover, in the test with RUNX1, the RUNX1 binding intensity was 1020.

Take AGAAGCTGCACCCGGAAATGAAACCACCAGGACCTC: the ETS1 binding intensity with ETS1 [1] was 4630; in the test with ETS1 [2] it was 9310. Also, the RUNX1 binding intensity in the test with RUNX1 stood at 887.

Take ACCAGCCCAGGAAGCATCTGCGGTTCAAGTGGCCAC: the ETS1 binding intensity in the test with ETS1 [1] was determined as 452; with ETS1 [2], 1470. In the test with RUNX1, this sequence came in with an RUNX1 binding intensity of 1130.

Turning to CTTCAAAGTCAGGAAACCGTTAAACCACACTGCATC, the ETS1 binding intensity with ETS1 [1] turned out to be 716; with ETS1 [2], 1910. In the test with RUNX1, this sequence registered an RUNX1 binding intensity of 1100.

Regarding GCCATTAAAGCAGCTTCCTGTGGGCGCGGCGCAGGA, the ETS1 binding intensity with ETS1 [1] worked out at 888; with ETS1 [2], 867. Moreover, the RUNX1 binding intensity in the test with RUNX1 was found to be 753.

Regarding CCCCTGCCCCTTCCTGGAAGGCTGCGGTGTAACACC, the ETS1 binding intensity in the test with ETS1 [1] amounted to 435; with ETS1 [2] it was 704. Moreover, the RUNX1 binding intensity in the test with RUNX1 was 978.

Turning to AGTCAGCAGAGAGGAAGTGGTTAGTCCTGCCTTGAA, the ETS1 binding intensity with ETS1 [1] was 2240; with ETS1 [2] it was 4900. This sequence returned an RUNX1 binding intensity with RUNX1 of 742.

For TGCACGGTAAGCAGGAAGCTGCGGCCGAGCTGAGTC, the ETS1 binding intensity with ETS1 [1] is 2020; with ETS1 [2], 3120. Further, the RUNX1 binding intensity with RUNX1 came to 687.

As to GCCTGTCGCAGGAACGGAAGTGGTTACGGCCCTAGT, the ETS1 binding intensity is 8480 with ETS1 [1] and 19800 with ETS1 [2]. In the test with RUNX1, this sequence came in with an RUNX1 binding intensity of 830.

Take GATTTGTCACAGGAAGTACCCACAGGCCAAGAAGTG: the ETS1 binding intensity stood at 5230 with ETS1 [1] and 5790 with ETS1 [2]. In the test with RUNX1, the RUNX1 binding intensity is 817.

For the sequence GCAGAACCAGAAACAGGATGTGGGTTCCCCTTTAAG, the ETS1 binding intensity with ETS1 [1] amounted to 7390; with ETS1 [2], 18900. In addition, in the test with RUNX1, the RUNX1 binding intensity amounted to 826.

On to TACATAGGCGGAAGTGGCCTGCGGGCGCCGGAGTTG, for which the ETS1 binding intensity with ETS1 [1] was 3980; with ETS1 [2] it was 9480. For the same sequence, the RUNX1 binding intensity with RUNX1 was 714.

GCGAAAGGAACTTCCTTTGCATGCGGTCAGAGTGCT: the ETS1 binding intensity in the test with ETS1 [1] was 477; in the test with ETS1 [2], 2280. The same sequence registered an RUNX1 binding intensity with RUNX1 of 892.

On to TCCTGTAGTTTCCGGCTGAAGTGGTAAGGTTTTTGA, for which the ETS1 binding intensity worked out at 845 with ETS1 [1] and 852 with ETS1 [2]. The same sequence returned an RUNX1 binding intensity with RUNX1 of 925.

On to GCAGTGCAGGAAGTGCTTTGTGTGGTACAATCCCAA, for which the ETS1 binding intensity in the test with ETS1 [1] came out at 1920; with ETS1 [2], 2110. Also, the RUNX1 binding intensity with RUNX1 worked out at 759.

Regarding GGATGAACAGGAAGCTAAAGTAAATACCACAGTGAC, the figures for the ETS1 binding intensity with ETS1 [1] and with ETS1 [2] were 1710 and 3860, respectively. The same sequence returned an RUNX1 binding intensity with RUNX1 of 764.

As for CGAGGGAGCCGGAAAGATGGTGGTTACCAGATCTGC, the figures for the ETS1 binding intensity with ETS1 [1] and with ETS1 [2] were 608 and 992, respectively. This sequence also came in with an RUNX1 binding intensity with RUNX1 of 766.

Consider CAAGCTGGCAGGAAGCGCGGTGCAACCACAAGAGTC, for which the ETS1 binding intensity with ETS1 [1] worked out at 1870; with ETS1 [2], 6690. Also, in the test with RUNX1, the RUNX1 binding intensity is 765.

AACTGTCTCTACCCAGGAAGTGGTTTTATTTAAAAG: the results for the ETS1 binding intensity in the test with ETS1 [1] and with ETS1 [2] were 5160 and 14900, respectively. This sequence also had an RUNX1 binding intensity with RUNX1 of 1020.

With GACCTGGGTTTCCTGTCTGTACATCGCGGTTCCTAC, the ETS1 binding intensity with ETS1 [1] was determined as 936; with ETS1 [2], 1260. The RUNX1 binding intensity with RUNX1 turned out to be 856.

As for GTGGGGGTGACAGGATGCGGGTAGAGGGCTCAGCCA, the ETS1 binding intensity was determined as 1950 in the test with ETS1 [1] and 2770 in the test with ETS1 [2]. The sequence also gave an RUNX1 binding intensity with RUNX1 of 909.

On to ATTCCTAGAGAGGAAATGCGGGCTCAGGGTGTCGGC, for which the ETS1 binding intensity was 1550 in the test with ETS1 [1] and 1560 in the test with ETS1 [2]. The same sequence came in with an RUNX1 binding intensity in the test with RUNX1 of 754.

Turning to ACTTGACTTCCTGTGGGGTGTGTGGTGTCTGCACTT, the ETS1 binding intensity is 940 in the test with ETS1 [1] and 901 with ETS1 [2]. This sequence had an RUNX1 binding intensity in the test with RUNX1 of 798.

Regarding AGTCCACACTACAGGAAACCACAGGCCTGAGCCCCA, the ETS1 binding intensity is 1580 with ETS1 [1] and 3180 with ETS1 [2]. In the test with RUNX1, this sequence gave an RUNX1 binding intensity of 2870.

Take GGGAGGCCCCATCCTGTGTGGCTGTGGCTTTTGCCT: the ETS1 binding intensity with ETS1 [1] amounted to 414; in the test with ETS1 [2], 451. In the test with RUNX1, this sequence yielded an RUNX1 binding intensity of 653.

As to GTGGATTTCACATCCTGTCCTAGCGGTATGTTTGTC, the ETS1 binding intensity with ETS1 [1] was 1470; in the test with ETS1 [2], 1610. The sequence further registered an RUNX1 binding intensity with RUNX1 of 783.

Take GTAAACTAGCTCTTCCGGTCTGTGGCCCTCACAGGA: the ETS1 binding intensity with ETS1 [1] turned out to be 2840; with ETS1 [2] it was 3250. This sequence showed an RUNX1 binding intensity with RUNX1 of 824.

Take AGAACCACTTCCTCTCAGTAAACCACAGAGACTGTA: the ETS1 binding intensity was 592 with ETS1 [1] and 1310 in the test with ETS1 [2]. The sequence also yielded an RUNX1 binding intensity with RUNX1 of 1790.

Take GGCAAACAGGAAACACTCCCAGGGCTGTGGGCTCCT: the ETS1 binding intensity with ETS1 [1] amounted to 1550; with ETS1 [2], 1790. Moreover, the RUNX1 binding intensity in the test with RUNX1 was 727.

Turning to GTGGGTTTAGGATATGGGTGTGGTTTCTAATTGTCT, the values for the ETS1 binding intensity with ETS1 [1] and with ETS1 [2] were 428 and 653, respectively. Further, the RUNX1 binding intensity with RUNX1 was 885.

GTGGGGAGAGGCAGGAAACCGCTGCCGCCGACGGGG: the ETS1 binding intensity with ETS1 [1] turned out to be 3550; with ETS1 [2], 4730. This sequence also displayed an RUNX1 binding intensity with RUNX1 of 807.
